# Pf growth 48h: inhibits P. falciparum growth in the first generation, 48 h | 310,000 tested, 5.9% active | Potency, µM (doses to about 28.7 µM), for inactives: top-dose activity change, negative = inhibition, most hits filed as inhibitors | P. falciparum luciferase growth in erythrocytes, 48 h; also: % is scaled to controls: 0 for no effect and ±100 for the full control effect
#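 Read-out is firefly luciferase luminescence from an integrated reporter in P. falciparum, so falling signal marks reduced parasite growth. Infected erythrocytes were at 2% hematocrit and 0.1% parasitemia (final) in Albumax-supplemented RPMI 1640.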
# NS1 inh: blocks influenza NS1 protein function | Potency, µM (top dose mostly 46.1 µM), for inactives: top-dose activity, positive = more growth | 270,000 tested, 0.4% active | AID 2326; calls by dose curve; also: actives are rising curves; nearly all actives have a fitted effect of over 50% in size
#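 S. cerevisiae expressing influenza A NS1, grown in glucose, washed, then diluted 1:100 into pH 6.0 -URA galactose medium with 23 nl compound. Growth recovery read as OD600; NS1-free strain serves as control.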
# Vaccinia mCherry: inhibitors of vaccinia virus infection (mCherry reporter signal). 310,000 tested, 0.63% active. Potency, µM (doses to about 36.5 µM), for the others: at the top dose activity change, negative = inhibition, most hits filed as inhibitors. Vaccinia virus mCherry reporter infection, fluorescence; calls by dose curve; tested in A549 cells; also: % is scaled to controls: 0 for no effect and ±100 for the full control effect; nearly all actives have a fitted effect of over 35% in size
# Vaccinia Venus: vaccinia inhibition (Venus reporter) | Vaccinia virus Venus reporter expression, fluorescence | Potency, µM (highest dose often 36.5 µM), for inactives: at the highest dose activity change, negative = inhibition, hits mostly inhibitors | 330,000 tested, 0.46% active; calls by dose curve; tested in A549 cells; also: % is scaled to controls: 0 for no effect and ±100 for the full control effect; nearly all actives have a fitted effect of over 30% in size
# Pf growth 96h: P. falciparum growth inhibition at 96 hour, primary screen for plastid delayed-death inhibitors; 320,000 tested, 6.9% active; P. falciparum luciferase reporter growth, 96 h; Potency, µM (series often up to 28.7 µM), inactives show at the top dose activity change, negative = inhibition, most hits filed as inhibitors; also: % is scaled to controls: 0 for no effect and ±100 for the full control effect
#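 Parasite growth measured via integrated firefly luciferase reporter in P. falciparum. Infected erythrocytes at 2% hematocrit, 0.05% parasitemia final were treated 96 hours at 37 C under 5% CO2, and luminescence was read.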
# HCV inh: inhibitors of hepatitis C virus infection; Huh7.5.1 HCVcc-Cre infection, luciferase reporter, 44 h; Potency, µM (titrated, usually from 41.8 µM), for inactives: at the top dose activity change, negative = inhibition, actives largely listed as inhibitors; 340,000 tested, 3.4% active; AID 651820; also: % is scaled to controls: 0 for no effect and ±100 for the full control effect
#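 Luciferase read-out (15 sec integration) after a 15 min room-temperature substrate step quantifies HCVcc-Cre infection. Cells, 1,000 per well, had compound added 4 h post-plating, then virus at ~0.5 moi, and were cultured 44 h.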
# Numbers without * were called inactive; i = inactive; ? = inconclusive; . = no result given; ! = not active in a repeat; [ ] = dose if it differs, or a comment. Only some compounds are listed: those with a hit (about 11% of all), similar ones and a draw of the others. Unless noted, calls follow the shape of the dose curve; as a rule, active = well fitted inhibition curve with a large enough effect; inconclusive = small, poorly fitted or top-dose-only effect, or another doubt; inactive = no such curve, though single readings can be large or run the other way. Potency is read from the fitted curve at half-maximal effect.
SMILES,Pf growth 48h,NS1 inh,Vaccinia mCherry,Vaccinia Venus,Pf growth 96h,HCV inh
CCOc1ccc(/C=N/NC(=O)c2ccccc2C)cc1CN1CC2CC(C1)c1cccc(=O)n1C2 (stereo not given),3.7µM*,.,-12%,-27%,?,?
COc1ccc(-c2cc(C(=O)NCc3ccco3)c3ccccc3n2)cc1,?,-14%,.,.,3.3µM*,-13%
CCc1cccc(NC(=O)c2ccc3c(=O)n4nc(Nc5ccccc5OC)sc4nc3c2)c1,.,.,4µM*,4µM*,.,.
COc1ccc(-c2csc3ncnc(N4CCN(c5ccccc5[N+](=O)[O-])CC4)c23)cc1,?,?,-4%,-18%,9.3µM*,16µM*
COCCCNC(=O)c1c(N)n(-c2ccc3c(c2)OCO3)c2nc3ccccc3nc12,6.6µM*,-40%,-2%,-17%,11%,?
O=C(Nc1nccs1)c1ccc([N+](=O)[O-])cc1Cl,55%,-3%,.,.,10µM*,3%
CCN1C(=O)C(=C2C=C(C)OC(C)=C2)C(=O)N(CC)C1=S,9%,.,.,.,-1%,13%
O=C(/C=C/c1ccc(Cl)c([N+](=O)[O-])c1)Nc1ccc(NC(=O)c2ccco2)cc1,5%,2%,-13%,3%,-8%,1%
Cc1nc(Sc2ccc(Cl)cc2)c(C#N)c(C)c1[N+](=O)[O-],?,-3%,?,-1%,12µM*,-29%
CCCCCCNC(=O)O[C@H]1Cn2c(=O)ccc(=O)n2[C@@H]2CN(S(=O)(=O)c3ccc(C)cc3)C[C@]12O,.,.,?,10µM*,.,.
Cc1cc(Cl)ccc1OCCCC(N)=O,13%,-3%,.,.,19%,?
CCOC(=O)C1CCN(C(=O)c2ccc3c(c2)NC(=O)/C(=C/c2ccccc2)S3)CC1,?,19%,.,.,?,11µM*
COC(=O)c1c(NC(=O)C2CCCO2)sc2c1CCC2 (stereo not given),.,-69%,.,?,-1%,5.6µM*
CS(=O)(=O)N(CC(=O)NCc1ccccn1)c1ccc2c(c1)OCCO2,15%,-2%,-15%,-1%,4.1µM*,17%
Cc1c(O)c(O)cc2c1CC=C1[C@]3(C)CC[C@]4(C)CC[C@@](C)(C(=O)O)CC4[C@]3(C)CC[C@]12C (stereo not given in full),.,.,-19%,-15%,.,.
Cc1cc(N2CCN(c3ccc(C(F)(F)F)cc3[N+](=O)[O-])CC2)c2ccccc2n1,13µM*,-16%,.,.,7.4µM*,10µM*
CC(=O)c1c(C)[nH]c(C(=O)OCC(=O)Nc2ccc(C)cc2[N+](=O)[O-])c1C,13%,25%,.,.,1%,2.8µM*
COc1cc(C(=O)Oc2ccccc2/C=N/NC(=O)c2ccc(Cl)cc2)cc(OC)c1OC,13µM*,-1%,?,?,6%,2.8µM*
Cc1cccn2c(=O)c3cc(C(=O)N4CC(C)CC(C)C4)sc3nc12 (stereo not given),-16%,5%,-2%,-4%,?,11%
Cc1ccc(C)c(NC(=O)CN(C)C(=O)Cc2ccccc2)c1,-13%,7%,-9%,4%,-34%,35%
Cc1cc(NC(=O)CSc2nc3ccccc3[nH]2)n(-c2ccccc2)n1,1.9µM*,2%,.,.,4.7µM*,-27%
O=C(O)/C=C\C(=O)N1Cc2cc3ccccc3nc2C1,.,1%,.,.,.,.
COC(=O)[C@@H]1CC[C@H](C)[C@@H](c2ccc(C)cc2)N1C(=O)c1ccc(/C=N/OC[C@@H](O)[C@H]2O[C@@H]3OC(C)(C)O[C@@H]3[C@H]2O)cc1,?,-65%,.,.,?,4%[8.37 µM]
c1nc(NCCN2CCOCC2)c2sc3nc(N4CCOCC4)c4c(c3c2n1)CCC4,7.4µM*,-10%,-26%,-17%,.,1%
COc1ccc(S(=O)(=O)N2CCN(CC(=O)NC3CCCC3)CC2)cc1,-7%,-3%,-13%,-13%,?,7%
SMILES,Pf growth 48h,NS1 inh,Vaccinia mCherry,Vaccinia Venus,Pf growth 96h,HCV inh
COc1cccc(Nc2nc(N)c([N+](=O)[O-])c(N3CCOCC3)n2)c1,?,-5%,.,.,15µM*,-11%
O=C(Nc1cccc(OCC(=O)N2CCOCC2)c1)c1cccc([N+](=O)[O-])c1,15%,1%,.,.,7.4µM*,9%
C=CCn1c(SCC(=O)Nc2ccc(O)cc2)nc2sc(CC)cc2c1=O,?,15%,?,-1%,?,-16%
CC(C)c1ccc(NC(=O)CSc2n[nH]c(=O)n2Cc2ccco2)cc1,?,-7%,.,.,13µM*,?
O=C(CN1C(=O)c2cccnc2Oc2ccc(Cl)cc21)N1CCCCCC1,?,-11%,-14%,-13%,-13%,2%
CC(=O)C1=C(O)C(=O)N(c2ccccn2)C1c1ccc(Cl)cc1 (stereo not given),0%,1%,-24%,-3%,-17%,23%
CCOC(=O)c1c(S(=O)(=O)N2CCCC(C(=O)NCc3ccccc3Cl)C2)c(C)n(C)c1C (stereo not given),.,.,-13%,-17%,.,.
COCCNC(=S)N(CCc1c(C)[nH]c2ccc(C)cc12)Cc1ccco1,?,.,-23%,-20%,?,?
O=C(Nc1ccnn1C1CCN(Cc2cccc(OCCO)c2)CC1)C1CCOC1 (stereo not given),-9%,8%,i,-12%,5.2µM*,-12%
CCCS(=O)(=O)c1nc(S(=O)(=O)c2ccc(C)cc2)c(N2CC(C)OC(C)C2)s1 (stereo not given),?,-21%,-12%[7.34 µM],-10%[7.34 µM],73%,?
CCN(CC)S(=O)(=O)c1ccc(N2CCN(c3ccccc3O)CC2)nc1,?,-37%,?,-9%,13µM*,11µM*
CC(=O)Nc1ccccc1OCC(=O)c1cc(C)n(Cc2cccs2)c1C,150%,-43%,.,.,56%,?
COc1ccc(OC)c(S(=O)(=O)NCC(c2cccs2)N2CCc3ccccc3C2)c1 (stereo not given),15µM*,.,i,-10%,?,-12%
CCOP(=O)(OCC)c1nc(-c2cccc3ccccc23)oc1NCc1ccc(OC)cc1,?,.,-11%,-23%,13µM*,?
CCOc1ccccc1C(=O)NCC(=O)OCCCOC(=O)CNC(=O)c1ccccc1OCC,6%,.,-2%,-9%,8%,?
O=c1cc(CSc2nnc(-c3ccccc3)o2)c2ccccc2[nH]1,22%,-6%,-13%,-4%,?,2%
O=S(=O)(c1ccccc1)N1CCN(C(=S)Nc2ccc(F)cc2)CC1,?,9%,-23%,-14%,?,9%
O=C1C(SCCO)=C(SCCO)C(=O)c2ccccc21,?,-36%,10µM*!,?,?,10µM*
CSc1ccc(CCNC(=O)c2ccc(CS(=O)Cc3ccc(Cl)cc3)o2)cc1 (stereo not given),0%,10%,-7%,-6%,6%,?
Cc1ccc(CN2CCN(Cc3nc4ccccc4nc3C)CC2CCO)cc1 (stereo not given),?,0%,.,.,?,-13%

# Bioassay records as filed in PubChem BioAssay.
